Two compounds from ChEMBL document CHEMBL1961873, “Compounds: GSK PKIS; Assays: Nanosyn kinase panel” (2012) can be followed below.

The target in experiment [1] is T1, Inhibitor of nuclear factor kappa-B kinase subunit epsilon (Homo sapiens) (UniProt Q14164).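 Further: reported values are averaged percent inhibition figures against human IKKε.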
T1 sequence (whole entry): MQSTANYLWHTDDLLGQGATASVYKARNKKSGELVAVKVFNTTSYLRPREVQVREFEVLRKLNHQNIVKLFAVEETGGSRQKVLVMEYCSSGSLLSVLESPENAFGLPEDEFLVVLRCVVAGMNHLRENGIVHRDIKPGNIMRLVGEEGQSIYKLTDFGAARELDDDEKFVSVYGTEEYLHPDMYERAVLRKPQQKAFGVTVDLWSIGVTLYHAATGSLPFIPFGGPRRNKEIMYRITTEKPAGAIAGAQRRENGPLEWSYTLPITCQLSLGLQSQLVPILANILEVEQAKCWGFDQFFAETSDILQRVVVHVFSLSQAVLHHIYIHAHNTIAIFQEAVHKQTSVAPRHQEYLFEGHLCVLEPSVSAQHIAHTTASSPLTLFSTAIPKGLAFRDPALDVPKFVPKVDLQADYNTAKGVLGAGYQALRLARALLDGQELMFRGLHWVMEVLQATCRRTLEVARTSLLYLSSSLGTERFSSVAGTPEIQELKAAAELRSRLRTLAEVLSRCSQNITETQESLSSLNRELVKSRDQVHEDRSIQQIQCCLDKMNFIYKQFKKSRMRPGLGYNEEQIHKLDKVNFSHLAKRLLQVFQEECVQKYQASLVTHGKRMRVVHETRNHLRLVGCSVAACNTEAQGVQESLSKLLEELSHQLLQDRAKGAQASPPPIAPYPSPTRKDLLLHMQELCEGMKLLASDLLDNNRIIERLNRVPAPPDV
To be noted: at 1 µM.

Experiment [2] has as its target T2, Serine/threonine-protein kinase Nek1 (Homo sapiens) (UniProt Q96PY6).
T2 sequence (whole entry): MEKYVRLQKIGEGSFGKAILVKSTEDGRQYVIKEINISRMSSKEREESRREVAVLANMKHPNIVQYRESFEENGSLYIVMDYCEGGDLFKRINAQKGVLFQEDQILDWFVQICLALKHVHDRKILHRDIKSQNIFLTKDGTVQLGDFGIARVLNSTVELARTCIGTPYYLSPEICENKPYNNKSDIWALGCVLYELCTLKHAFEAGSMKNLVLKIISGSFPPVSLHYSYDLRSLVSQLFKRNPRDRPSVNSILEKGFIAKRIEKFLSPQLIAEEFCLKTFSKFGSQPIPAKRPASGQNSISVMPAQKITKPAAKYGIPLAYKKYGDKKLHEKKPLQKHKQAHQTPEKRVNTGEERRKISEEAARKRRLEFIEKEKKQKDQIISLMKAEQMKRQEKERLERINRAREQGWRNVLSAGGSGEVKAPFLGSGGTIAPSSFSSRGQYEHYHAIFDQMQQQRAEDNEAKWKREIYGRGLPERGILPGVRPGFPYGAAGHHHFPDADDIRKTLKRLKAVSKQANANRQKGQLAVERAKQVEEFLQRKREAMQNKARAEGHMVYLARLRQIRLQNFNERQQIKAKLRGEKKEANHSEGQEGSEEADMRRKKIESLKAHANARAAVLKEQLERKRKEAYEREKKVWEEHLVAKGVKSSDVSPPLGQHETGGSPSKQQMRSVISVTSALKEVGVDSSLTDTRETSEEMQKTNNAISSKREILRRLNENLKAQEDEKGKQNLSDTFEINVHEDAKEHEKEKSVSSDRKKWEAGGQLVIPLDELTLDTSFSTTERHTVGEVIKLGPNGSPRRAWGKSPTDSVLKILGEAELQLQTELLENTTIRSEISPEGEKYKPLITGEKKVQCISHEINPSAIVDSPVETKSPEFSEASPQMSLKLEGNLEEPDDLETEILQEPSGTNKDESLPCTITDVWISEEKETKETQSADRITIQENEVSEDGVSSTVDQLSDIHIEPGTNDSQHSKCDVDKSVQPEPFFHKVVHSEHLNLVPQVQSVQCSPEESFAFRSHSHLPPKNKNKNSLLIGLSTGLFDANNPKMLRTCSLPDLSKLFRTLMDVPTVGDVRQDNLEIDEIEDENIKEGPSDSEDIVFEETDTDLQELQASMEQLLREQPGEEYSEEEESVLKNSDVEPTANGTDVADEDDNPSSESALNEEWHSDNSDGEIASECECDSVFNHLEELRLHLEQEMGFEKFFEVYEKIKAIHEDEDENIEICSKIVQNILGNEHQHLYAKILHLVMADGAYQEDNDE
The following applies: at 0.1 µM.

For experiment [3], the target named is T2, Serine/threonine-protein kinase Nek1 (Homo sapiens). To be noted: at 1 µM.
In experiment [4] the target is T3, Serine/threonine-protein kinase Nek2 (Homo sapiens) (UniProt P51955).
T3 sequence (whole entry): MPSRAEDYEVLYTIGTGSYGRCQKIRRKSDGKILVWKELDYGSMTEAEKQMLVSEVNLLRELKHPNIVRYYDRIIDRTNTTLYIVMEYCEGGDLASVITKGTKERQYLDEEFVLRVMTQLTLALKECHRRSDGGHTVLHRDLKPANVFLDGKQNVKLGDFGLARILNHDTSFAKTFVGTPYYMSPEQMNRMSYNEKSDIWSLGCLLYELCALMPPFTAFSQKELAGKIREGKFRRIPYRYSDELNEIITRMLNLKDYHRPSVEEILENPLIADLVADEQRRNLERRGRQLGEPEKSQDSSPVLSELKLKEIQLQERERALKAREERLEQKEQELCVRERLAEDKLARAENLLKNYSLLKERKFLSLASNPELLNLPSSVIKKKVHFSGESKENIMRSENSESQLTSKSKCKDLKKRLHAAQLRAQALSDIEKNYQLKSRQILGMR
The following applies: at 0.1 µM.

For experiment [5], the target named is T3, Serine/threonine-protein kinase Nek2 (Homo sapiens). The following applies: at 1 µM.
Experiment [6] concerns the target Serine/threonine-protein kinase Nek6 (Homo sapiens) (UniProt Q9HC98). To be noted: at 0.1 µM.
The target is the same in experiment [7]. To be noted: at 1 µM.
Experiment [8] addresses Serine/threonine-protein kinase Nek7 (Homo sapiens) (UniProt Q8TDX7). To be noted: at 0.1 µM.
Experiment [9] shares this target. The following applies: at 1 µM.
Experiment [10] deals with T4, Serine/threonine-protein kinase Nek9 (Homo sapiens) (UniProt Q8TD19).
T4 sequence (whole entry): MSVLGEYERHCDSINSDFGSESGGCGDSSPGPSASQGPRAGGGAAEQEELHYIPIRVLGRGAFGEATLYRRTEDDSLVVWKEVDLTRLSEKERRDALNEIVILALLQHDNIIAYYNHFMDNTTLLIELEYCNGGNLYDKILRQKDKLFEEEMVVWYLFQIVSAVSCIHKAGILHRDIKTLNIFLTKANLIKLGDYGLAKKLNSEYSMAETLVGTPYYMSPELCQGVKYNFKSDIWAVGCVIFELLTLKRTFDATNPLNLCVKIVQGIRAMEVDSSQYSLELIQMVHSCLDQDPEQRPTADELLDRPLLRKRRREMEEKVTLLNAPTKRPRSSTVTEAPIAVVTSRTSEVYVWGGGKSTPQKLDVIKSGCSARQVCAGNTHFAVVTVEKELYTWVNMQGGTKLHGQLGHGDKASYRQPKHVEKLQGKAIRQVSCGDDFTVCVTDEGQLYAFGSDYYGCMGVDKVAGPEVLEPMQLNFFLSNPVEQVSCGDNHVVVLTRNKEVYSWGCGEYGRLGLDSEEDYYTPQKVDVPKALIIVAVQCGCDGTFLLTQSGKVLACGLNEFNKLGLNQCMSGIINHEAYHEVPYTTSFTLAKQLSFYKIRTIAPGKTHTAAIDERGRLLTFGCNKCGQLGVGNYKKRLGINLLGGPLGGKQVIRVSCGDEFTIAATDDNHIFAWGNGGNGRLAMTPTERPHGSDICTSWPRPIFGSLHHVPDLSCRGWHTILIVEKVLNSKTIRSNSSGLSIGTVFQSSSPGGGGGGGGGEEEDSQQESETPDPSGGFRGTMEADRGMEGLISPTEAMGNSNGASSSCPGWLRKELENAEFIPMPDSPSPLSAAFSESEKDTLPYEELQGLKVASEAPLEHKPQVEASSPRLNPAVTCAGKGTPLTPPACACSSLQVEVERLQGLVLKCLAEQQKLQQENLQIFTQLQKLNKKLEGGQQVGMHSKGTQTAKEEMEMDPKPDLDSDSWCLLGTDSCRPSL
To be noted: at 0.1 µM.

In experiment [11] the target is T4, Serine/threonine-protein kinase Nek9 (Homo sapiens). To be noted: at 1 µM.
In experiment [12] the target is Serine/threonine-protein kinase PLK1 (Homo sapiens) (UniProt P53350). The following applies: at 0.1 µM.
The target is the same in experiment [13]. To be noted: at 1 µM.
In experiment [14] the target is T5, Dual specificity protein kinase TTK (Homo sapiens) (UniProt P33981).
T5 sequence (whole entry): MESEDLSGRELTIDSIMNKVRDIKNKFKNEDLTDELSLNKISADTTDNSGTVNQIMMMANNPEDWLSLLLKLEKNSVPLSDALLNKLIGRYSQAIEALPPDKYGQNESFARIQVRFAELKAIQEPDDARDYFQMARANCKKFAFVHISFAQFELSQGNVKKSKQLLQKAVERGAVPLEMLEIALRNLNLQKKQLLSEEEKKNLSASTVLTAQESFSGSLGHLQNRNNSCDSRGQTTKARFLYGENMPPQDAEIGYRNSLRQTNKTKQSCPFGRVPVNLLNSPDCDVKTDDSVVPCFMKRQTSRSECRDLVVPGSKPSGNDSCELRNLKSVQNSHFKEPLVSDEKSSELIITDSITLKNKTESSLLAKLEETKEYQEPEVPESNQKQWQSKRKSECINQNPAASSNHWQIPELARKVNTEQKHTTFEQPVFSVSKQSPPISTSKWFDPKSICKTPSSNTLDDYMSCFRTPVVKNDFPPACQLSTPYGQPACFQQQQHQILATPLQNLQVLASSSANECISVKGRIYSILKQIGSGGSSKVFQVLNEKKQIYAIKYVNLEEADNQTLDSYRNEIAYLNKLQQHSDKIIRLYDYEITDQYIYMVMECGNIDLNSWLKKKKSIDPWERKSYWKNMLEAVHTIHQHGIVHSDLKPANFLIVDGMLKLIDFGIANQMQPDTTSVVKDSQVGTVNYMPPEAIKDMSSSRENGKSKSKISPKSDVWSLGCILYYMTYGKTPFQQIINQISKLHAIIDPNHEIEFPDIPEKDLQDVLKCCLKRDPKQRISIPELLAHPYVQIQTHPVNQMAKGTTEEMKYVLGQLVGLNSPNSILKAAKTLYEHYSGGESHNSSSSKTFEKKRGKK
The following applies: at 0.1 µM.

Experiment [15] relates to T6, Receptor-type tyrosine-protein kinase FLT3 (Homo sapiens), P36888 [D835Y].
T6 sequence (whole entry): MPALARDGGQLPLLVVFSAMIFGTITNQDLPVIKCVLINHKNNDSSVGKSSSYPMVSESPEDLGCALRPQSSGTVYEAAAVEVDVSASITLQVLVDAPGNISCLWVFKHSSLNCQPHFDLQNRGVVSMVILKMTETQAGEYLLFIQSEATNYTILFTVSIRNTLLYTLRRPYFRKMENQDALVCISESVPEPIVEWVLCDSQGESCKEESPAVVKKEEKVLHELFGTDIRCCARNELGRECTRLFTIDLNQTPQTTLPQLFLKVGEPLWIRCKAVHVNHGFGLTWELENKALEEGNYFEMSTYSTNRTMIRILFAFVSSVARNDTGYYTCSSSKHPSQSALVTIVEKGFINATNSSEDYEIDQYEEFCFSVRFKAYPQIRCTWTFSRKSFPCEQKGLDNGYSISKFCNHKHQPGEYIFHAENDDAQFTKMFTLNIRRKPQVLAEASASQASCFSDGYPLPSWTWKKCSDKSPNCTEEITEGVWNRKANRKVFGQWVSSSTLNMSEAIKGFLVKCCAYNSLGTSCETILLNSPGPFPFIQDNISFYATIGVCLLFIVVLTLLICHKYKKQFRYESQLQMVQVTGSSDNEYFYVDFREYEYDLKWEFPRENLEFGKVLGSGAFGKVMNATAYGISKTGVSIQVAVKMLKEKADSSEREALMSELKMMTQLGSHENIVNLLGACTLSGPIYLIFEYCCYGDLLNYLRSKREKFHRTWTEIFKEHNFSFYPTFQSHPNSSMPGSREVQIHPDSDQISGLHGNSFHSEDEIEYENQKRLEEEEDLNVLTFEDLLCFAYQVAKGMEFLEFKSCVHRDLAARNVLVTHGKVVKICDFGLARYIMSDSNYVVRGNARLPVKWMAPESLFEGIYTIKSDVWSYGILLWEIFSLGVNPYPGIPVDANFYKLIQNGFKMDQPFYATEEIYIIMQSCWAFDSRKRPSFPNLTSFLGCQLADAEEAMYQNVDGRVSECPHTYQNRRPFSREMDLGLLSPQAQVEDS
The following applies: at 1 µM.

Experiment [16] addresses Vascular endothelial growth factor receptor 3 (Homo sapiens) (UniProt P35916). The following applies: at 0.1 µM.
Experiment [17] has the same target. To be noted: at 1 µM.
Experiment [18] has as its target Macrophage colony-stimulating factor 1 receptor (Homo sapiens) (UniProt P07333). The following applies: at 0.1 µM.
The target is the same in experiment [19]. To be noted: at 1 µM.
For experiment [20], the target named is Tyrosine-protein kinase Fyn (Homo sapiens) (UniProt P06241). To be noted: at 0.1 µM.

Each structure is given as a SMILES string.

Chain of Macrophage colony-stimulating factor 1 receptor (Homo sapiens) (P07333 whole entry): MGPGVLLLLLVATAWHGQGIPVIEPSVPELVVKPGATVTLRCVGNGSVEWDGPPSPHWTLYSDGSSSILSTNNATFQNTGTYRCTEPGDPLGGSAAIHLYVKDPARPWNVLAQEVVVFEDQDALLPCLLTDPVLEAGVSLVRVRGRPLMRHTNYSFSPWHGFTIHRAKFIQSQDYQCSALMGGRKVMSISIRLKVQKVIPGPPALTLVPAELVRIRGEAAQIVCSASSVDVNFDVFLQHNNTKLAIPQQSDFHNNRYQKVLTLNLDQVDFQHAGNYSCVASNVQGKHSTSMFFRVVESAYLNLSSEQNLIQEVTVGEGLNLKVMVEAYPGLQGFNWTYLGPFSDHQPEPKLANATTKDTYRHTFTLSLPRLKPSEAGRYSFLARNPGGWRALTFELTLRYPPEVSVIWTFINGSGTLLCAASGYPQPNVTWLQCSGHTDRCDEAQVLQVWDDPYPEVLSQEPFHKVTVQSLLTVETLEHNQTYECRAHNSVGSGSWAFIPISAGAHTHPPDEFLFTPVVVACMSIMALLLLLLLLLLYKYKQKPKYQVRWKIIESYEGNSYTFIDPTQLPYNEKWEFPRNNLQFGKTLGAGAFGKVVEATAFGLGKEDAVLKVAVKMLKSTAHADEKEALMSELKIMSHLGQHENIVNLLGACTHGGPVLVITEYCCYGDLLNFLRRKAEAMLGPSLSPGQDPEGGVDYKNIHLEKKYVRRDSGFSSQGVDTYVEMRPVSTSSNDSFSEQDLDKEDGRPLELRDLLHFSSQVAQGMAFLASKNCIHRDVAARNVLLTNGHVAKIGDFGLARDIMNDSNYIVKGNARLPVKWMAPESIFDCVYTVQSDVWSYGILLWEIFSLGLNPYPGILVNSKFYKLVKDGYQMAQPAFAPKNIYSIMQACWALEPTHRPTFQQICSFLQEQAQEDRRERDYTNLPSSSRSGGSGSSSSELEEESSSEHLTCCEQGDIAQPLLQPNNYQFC
Chain of Serine/threonine-protein kinase Nek7 (Homo sapiens) (Q8TDX7 whole entry, looked up): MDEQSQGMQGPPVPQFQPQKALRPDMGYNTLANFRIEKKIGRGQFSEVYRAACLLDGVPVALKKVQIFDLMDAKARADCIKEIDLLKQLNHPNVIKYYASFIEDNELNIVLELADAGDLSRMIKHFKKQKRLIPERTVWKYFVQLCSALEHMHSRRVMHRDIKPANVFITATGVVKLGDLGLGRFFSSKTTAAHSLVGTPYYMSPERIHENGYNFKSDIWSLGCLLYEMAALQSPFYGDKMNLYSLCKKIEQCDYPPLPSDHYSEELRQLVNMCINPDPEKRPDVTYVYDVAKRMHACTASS
Chain of Vascular endothelial growth factor receptor 3 (Homo sapiens) (P35916 whole entry): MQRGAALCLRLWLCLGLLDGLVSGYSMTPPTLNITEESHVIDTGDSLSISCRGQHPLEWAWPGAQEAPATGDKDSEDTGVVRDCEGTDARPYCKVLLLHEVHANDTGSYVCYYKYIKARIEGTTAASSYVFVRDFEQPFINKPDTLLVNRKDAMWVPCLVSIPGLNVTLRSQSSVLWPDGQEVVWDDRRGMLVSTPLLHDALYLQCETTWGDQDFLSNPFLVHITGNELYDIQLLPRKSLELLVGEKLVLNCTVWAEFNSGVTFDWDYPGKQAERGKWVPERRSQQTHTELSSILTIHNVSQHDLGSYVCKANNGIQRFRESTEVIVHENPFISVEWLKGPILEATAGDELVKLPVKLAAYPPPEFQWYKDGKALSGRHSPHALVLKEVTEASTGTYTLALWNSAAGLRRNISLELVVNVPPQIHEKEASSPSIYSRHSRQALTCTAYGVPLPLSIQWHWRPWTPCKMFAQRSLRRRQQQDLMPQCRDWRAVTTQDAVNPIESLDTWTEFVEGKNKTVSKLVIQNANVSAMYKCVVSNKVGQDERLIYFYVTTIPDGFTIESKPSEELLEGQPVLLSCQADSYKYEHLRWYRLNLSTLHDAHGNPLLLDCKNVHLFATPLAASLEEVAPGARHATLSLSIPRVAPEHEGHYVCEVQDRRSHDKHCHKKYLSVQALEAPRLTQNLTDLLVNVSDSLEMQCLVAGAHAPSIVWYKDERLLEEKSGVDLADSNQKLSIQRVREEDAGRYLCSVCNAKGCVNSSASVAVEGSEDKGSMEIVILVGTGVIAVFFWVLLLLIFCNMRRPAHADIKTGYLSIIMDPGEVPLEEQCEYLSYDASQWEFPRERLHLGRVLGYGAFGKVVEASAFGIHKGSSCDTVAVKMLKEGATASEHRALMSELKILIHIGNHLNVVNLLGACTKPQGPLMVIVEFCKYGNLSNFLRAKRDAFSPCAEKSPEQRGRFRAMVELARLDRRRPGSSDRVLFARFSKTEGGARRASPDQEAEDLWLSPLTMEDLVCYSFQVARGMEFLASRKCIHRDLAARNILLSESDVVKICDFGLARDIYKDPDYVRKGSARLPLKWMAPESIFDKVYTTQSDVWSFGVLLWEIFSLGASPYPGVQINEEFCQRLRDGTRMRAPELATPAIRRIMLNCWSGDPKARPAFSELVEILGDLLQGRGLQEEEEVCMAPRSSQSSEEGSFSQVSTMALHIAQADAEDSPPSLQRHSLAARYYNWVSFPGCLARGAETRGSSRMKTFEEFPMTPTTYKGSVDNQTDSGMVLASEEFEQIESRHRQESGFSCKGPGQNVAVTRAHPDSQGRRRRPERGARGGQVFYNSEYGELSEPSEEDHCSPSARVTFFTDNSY
Chain of Serine/threonine-protein kinase PLK1 (Homo sapiens) (P53350 whole entry): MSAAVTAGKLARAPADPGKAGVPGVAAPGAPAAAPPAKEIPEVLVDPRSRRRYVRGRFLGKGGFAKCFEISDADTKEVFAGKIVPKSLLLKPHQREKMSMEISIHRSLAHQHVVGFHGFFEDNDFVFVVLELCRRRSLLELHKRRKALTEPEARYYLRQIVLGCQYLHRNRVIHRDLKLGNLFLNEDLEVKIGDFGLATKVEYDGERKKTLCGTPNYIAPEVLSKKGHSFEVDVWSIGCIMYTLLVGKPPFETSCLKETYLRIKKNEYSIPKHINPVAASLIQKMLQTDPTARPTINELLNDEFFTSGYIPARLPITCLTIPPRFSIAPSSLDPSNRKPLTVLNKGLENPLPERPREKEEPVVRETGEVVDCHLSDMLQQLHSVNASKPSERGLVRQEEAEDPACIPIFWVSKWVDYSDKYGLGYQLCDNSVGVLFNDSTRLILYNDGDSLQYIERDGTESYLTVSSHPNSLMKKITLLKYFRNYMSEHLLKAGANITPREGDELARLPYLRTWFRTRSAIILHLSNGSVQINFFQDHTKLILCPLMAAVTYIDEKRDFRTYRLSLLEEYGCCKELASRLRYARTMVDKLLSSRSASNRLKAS
Chain of Serine/threonine-protein kinase Nek6 (Homo sapiens) (Q9HC98 whole entry): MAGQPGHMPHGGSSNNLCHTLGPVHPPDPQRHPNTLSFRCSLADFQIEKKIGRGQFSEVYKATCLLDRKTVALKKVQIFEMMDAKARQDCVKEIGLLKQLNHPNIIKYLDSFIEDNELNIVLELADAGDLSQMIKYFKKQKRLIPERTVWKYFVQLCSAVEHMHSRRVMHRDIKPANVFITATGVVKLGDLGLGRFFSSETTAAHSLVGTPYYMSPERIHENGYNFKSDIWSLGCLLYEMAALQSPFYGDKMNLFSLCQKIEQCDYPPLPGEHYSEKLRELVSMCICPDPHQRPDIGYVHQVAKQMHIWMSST
Chain of Tyrosine-protein kinase Fyn (Homo sapiens) (P06241 2-537 limits assumed): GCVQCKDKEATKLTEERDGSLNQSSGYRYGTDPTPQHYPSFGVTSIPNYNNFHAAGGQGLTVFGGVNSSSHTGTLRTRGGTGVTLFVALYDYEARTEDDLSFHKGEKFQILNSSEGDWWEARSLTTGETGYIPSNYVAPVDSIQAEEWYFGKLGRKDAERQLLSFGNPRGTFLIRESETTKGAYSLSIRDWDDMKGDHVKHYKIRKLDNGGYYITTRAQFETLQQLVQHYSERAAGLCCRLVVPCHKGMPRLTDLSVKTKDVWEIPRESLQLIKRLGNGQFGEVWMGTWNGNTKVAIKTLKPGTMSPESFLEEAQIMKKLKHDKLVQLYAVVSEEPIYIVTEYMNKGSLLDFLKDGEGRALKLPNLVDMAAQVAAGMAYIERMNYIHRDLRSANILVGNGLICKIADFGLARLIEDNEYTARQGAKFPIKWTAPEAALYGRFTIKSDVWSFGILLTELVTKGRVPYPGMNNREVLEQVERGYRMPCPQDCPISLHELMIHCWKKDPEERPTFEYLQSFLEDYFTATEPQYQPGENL

On to `N#Cc1ccc(Oc2nccc(-c3c(-c4ccc(F)cc4)ncn3C3CCNCC3)n2)cc1`, for which the inhibition in experiment [1] stood at 5.32%; in experiment [2] it was 2.19%; in [3], 2.49%; in [4], 4.13%; in [5], 4.63%; in [6], 3.13%. Further, the inhibition worked out at 3.68% in [7]; 3.62% in experiment [8]; 6.16% in [9]; 9.06% in experiment [10]; 9.35% in [11]; 4.8% in [12]. Further, the inhibition in experiment [13] is 4.75%; in experiment [14], 8.02%; in experiment [15], 4.07%; in [16] it was -3.29%; in experiment [17], -0.83%; in [18] it was 0.11%. Moreover, the inhibition in experiment [19] was 9.12%; in experiment [20] it was -0.87%.
Turning to `NC(=O)c1cc(-c2ccc(F)cc2)cc(-c2ccncc2)c1N`, the inhibition was found to be 3.16% in experiment [1]; 1.62% in experiment [2]; 1.03% in experiment [3]; 4.7% in experiment [4]; 3.75% in experiment [5]; 4.68% in [6]. In addition, the inhibition in [7] came to 6.66%; in experiment [8], 6.78%; in [9], 4.73%; in experiment [10] it was 7.94%; in experiment [11], 19.1%; in experiment [12], 5.25%. The inhibition in experiment [13] was 2.93%; in experiment [14] it was 11.9%; in experiment [15], -3.97%; in [16], -0.28%; in [17], 0.18%; in experiment [18], 2.97%. The inhibition was found to be 15.4% in experiment [19] and 0.07% in experiment [20].
